The text below walks through data of PubChem BioAssay (EPA / NIEHS).

Assay [1] in a line: ATG_GRE_CIS: Attagene CIS-FACTORIAL HepG2 Assay for human Glucocorticoid Response Elements (GRE) (AID 2282947). Particulars: HepG2 GRE cis-reporter, Attagene multiplex mRNA; actives raise or lower the signal. The procedure, abridged: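 Reporter transcripts read by RT-PCR with capillary electrophoresis fluorescence after a 24 h chemical exposure of HepG2 cells transiently transfected with multiple cis-element reporter units. Gain or loss fitted against DMSO.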

The nature of assay [2]: ATG_ISRE_CIS: Attagene CIS-FACTORIAL HepG2 Assay for human Interferon Regulatory Factor 1 (IRF1) binding to an Interferon-Stimulated Response Element (ISRE) (AID 2282948). Particulars: HepG2 ISRE cis-reporter (Attagene), mRNA transcription readout; actives raise or lower the signal. The procedure, abridged: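 Uses HepG2 liver cells transfected with cis-regulated reporters and measures mRNA 24 h post-dosing through RT-PCR, primer-extension labelling and capillary electrophoresis, with DMSO as negative control.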

The nature of assay [3]: ATG_M_32_CIS: Attagene CIS-FACTORIAL HepG2 Assay for M32 Transcription Factor (Internal Marker) (AID 2282949).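 Also: background control marker of the multiplexed CIS panel rather than a real target.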 Particulars: HepG2 Attagene cis-factorial M32 reporter, mRNA; actives raise or lower the signal. In a few lines:
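HepG2 human liver cells transiently transfected with cis-promoter-driven multiple reporter transcription units, dosed 24 h. Reporter mRNA quantified by RT-PCR, FAM-labelled primer extension, HpaI digest and capillary electrophoresis; bidirectional fit versus DMSO baseline.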

Assay [4] in a line: ATG_M_06_CIS: Attagene CIS-FACTORIAL HepG2 Assay for M06 Transcription Factor (Internal Marker) (AID 2282950). The conditions noted are these: HepG2 Attagene CIS-FACTORIAL M06 internal marker reporter; actives raise or lower the signal. The procedure, abridged:
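Measured 24 h post-dosing in transiently transfected HepG2 cells, this internal-marker endpoint reports reporter mRNA via RT-PCR with fluorescent primer extension and capillary electrophoresis. DMSO served as negative control and baseline for bidirectional fitting.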

For assay [5], the target named is Hypoxia-inducible factor 1-alpha (Homo sapiens) (UniProt Q16665). The assay is described as follows: ATG_HIF1a_CIS: Attagene CIS-FACTORIAL HepG2 Assay for human Hypoxia Inducible Factor 1 (HIF1A) (AID 2282951). Particulars: HepG2 Attagene cis-factorial HIF1a reporter transcription; actives raise or lower the signal. In a few lines: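 HepG2 cells transiently transfected with multiplexed cis-promoter reporter units; reporter mRNA read 24 h after dosing by RT-PCR, 6-FAM primer-extension labelling, HpaI digestion and capillary electrophoresis. Bidirectional fit versus DMSO baseline.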
Chain of Hypoxia-inducible factor 1-alpha (Homo sapiens) (Q16665 whole entry, looked up): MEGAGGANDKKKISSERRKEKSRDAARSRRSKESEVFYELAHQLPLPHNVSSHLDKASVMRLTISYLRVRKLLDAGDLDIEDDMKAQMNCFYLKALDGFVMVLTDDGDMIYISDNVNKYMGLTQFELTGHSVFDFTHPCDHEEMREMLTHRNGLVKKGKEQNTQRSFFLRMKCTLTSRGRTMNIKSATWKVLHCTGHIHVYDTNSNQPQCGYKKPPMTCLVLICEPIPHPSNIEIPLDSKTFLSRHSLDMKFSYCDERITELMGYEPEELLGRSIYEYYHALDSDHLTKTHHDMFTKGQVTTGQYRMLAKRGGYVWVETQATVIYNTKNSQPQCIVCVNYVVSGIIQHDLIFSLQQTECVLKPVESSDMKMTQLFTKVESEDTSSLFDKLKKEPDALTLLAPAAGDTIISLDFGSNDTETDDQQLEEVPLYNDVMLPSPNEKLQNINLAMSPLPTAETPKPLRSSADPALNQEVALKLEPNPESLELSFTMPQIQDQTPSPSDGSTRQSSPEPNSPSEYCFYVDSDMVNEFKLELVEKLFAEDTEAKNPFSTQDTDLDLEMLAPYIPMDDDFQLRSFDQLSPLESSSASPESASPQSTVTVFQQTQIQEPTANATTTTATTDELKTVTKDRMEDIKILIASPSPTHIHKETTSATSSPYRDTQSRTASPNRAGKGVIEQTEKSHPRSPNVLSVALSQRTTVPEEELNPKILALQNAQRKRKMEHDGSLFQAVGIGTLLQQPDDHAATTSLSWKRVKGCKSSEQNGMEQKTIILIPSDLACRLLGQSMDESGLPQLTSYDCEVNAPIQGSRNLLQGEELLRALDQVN

For assay [6], the target named is Hepatocyte nuclear factor 6 (Homo sapiens) (UniProt Q9UBC0). The assay is described as follows: ATG_HNF6_CIS: Attagene CIS-FACTORIAL HepG2 Assay for human Hepatocyte Nuclear Factor 6 (HNF6) (AID 2282952). The conditions noted are these: HepG2 Attagene cis-factorial HNF6 reporter transcription; actives raise or lower the signal. The procedure, abridged: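 First, HepG2 cells were transfected with the multiplexed cis reporter library and dosed with chemical for 24 h. Next, RNA was reverse-transcribed, PCR-amplified and fluorescently labelled. Finally, HpaI-digested fragments were read by capillary electrophoresis.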
Chain of Hepatocyte nuclear factor 6 (Homo sapiens) (Q9UBC0 whole entry, looked up, the tested form may be a part): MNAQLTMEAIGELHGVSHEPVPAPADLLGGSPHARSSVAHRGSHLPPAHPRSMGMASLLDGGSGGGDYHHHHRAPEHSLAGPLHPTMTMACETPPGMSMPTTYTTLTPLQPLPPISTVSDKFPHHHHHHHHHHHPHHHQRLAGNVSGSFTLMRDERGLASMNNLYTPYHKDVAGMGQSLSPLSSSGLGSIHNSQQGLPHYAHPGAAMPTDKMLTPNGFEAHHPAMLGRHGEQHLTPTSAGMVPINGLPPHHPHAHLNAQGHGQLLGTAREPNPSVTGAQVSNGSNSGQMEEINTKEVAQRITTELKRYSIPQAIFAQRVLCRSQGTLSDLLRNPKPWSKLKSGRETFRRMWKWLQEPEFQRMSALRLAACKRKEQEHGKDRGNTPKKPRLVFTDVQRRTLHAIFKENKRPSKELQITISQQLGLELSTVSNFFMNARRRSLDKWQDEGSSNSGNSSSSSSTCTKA

The target of assay [7] is Heat shock factor protein 1 (Homo sapiens) (UniProt Q00613). The assay is described as follows: ATG_HSE_CIS: Attagene CIS-FACTORIAL HepG2 Assay for human Heat Shock Transcription Factor 1 (HSE) (AID 2282953). The conditions noted are these: HepG2 HSE cis-reporter, Attagene RNA transcription; actives raise or lower the signal. In a few lines:
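Reporter mRNA induction in HepG2 is measured 24 h after dosing, using transiently transfected multiplexed cis-regulated reporter units. Signal comes from capillary electrophoresis of labelled RT-PCR products, with DMSO as negative control.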

A short description of assay [8]: ATG_MRE_CIS: Attagene CIS-FACTORIAL HepG2 Assay for human Metal Responsive Element (MRE) (AID 2282954). The conditions noted are these: HepG2 MRE cis-reporter transcription, Attagene multiplex; actives raise or lower the signal. In a few lines:
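Endogenous MRE-dependent transcription read as reporter mRNA in transiently transfected human HepG2 cells at 24 h. RNA reverse-transcribed, PCR-amplified, labelled and resolved by capillary electrophoresis; gain or loss relative to DMSO.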

Assay [9] is described as follows: ATG_PBREM_CIS: Attagene CIS-FACTORIAL HepG2 Assay for human Phenobarbital-responsive Enhancer Module (PBREM) (AID 2282955). The conditions noted are these: HepG2 PBREM cis-reporter, Attagene multiplexed transcription; actives raise or lower the signal. In a few lines: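 HepG2 cells transiently transfected with multiple cis-regulated reporter transcription units; endogenous factor activity at the PBREM element measured as reporter mRNA 24 h after dosing, via RT-PCR and capillary electrophoresis of fluorescent fragments; bidirectional fitting versus DMSO.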

Assay [10] addresses Paired box protein Pax-6 (Homo sapiens) (UniProt P26367). Kind of assay: ATG_Pax6_CIS: Attagene CIS-FACTORIAL HepG2 Assay for human Paired Box 6 (PAX6) (AID 2282956). The conditions noted are these: HepG2 CIS-FACTORIAL PAX6 reporter transcription, RNA readout; actives raise or lower the signal. In a few lines:
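DMSO-referenced bidirectional fits of reporter mRNA fluorescence; HepG2 with transient cis-promoter MRTUs, 24 h post-dose, RT-PCR plus capillary electrophoresis detection.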

Assay [11] is described as follows: ATG_PXRE_CIS: Attagene CIS-FACTORIAL HepG2 Assay for human Pregnane X Receptor Element (PXRE) (AID 2282957). Particulars: HepG2 Attagene CIS-FACTORIAL PXRE reporter, mRNA; actives raise or lower the signal. In a few lines: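 After a 24 h chemical incubation, total RNA from transfected HepG2 cells was reverse-transcribed and reporter cDNA amplified, FAM-labeled, HpaI-digested and sized by capillary electrophoresis. DMSO served as baseline for bidirectional curve fitting.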

Assay [12] in a line: ATG_RORE_CIS: Attagene CIS-FACTORIAL HepG2 Assay for human RAR-related Orphan Receptor Element (RORE) (AID 2282959). Particulars: HepG2 Attagene cis-factorial RORE reporter, mRNA; actives raise or lower the signal. In a few lines:
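HepG2 cells transiently transfected with multiple cis-element reporter transcription units, exposed to chemical for 24 h. Reporter mRNA quantified by RT-PCR, 6-FAM primer-extension labeling, HpaI digestion and capillary electrophoresis; bidirectional fit versus DMSO baseline.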

Assay [13] can be described thus: ATG_Sox_CIS: Attagene CIS-FACTORIAL HepG2 Assay for human SRY-box transcription factor (SOX) (AID 2282960). Particulars: HepG2 Attagene cis-factorial SOX reporter, mRNA; actives raise or lower the signal. The procedure, abridged: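 HepG2 cells transiently transfected with cis-element-driven multiple reporter transcription units, dosed 24 h; reporter mRNA measured by RT-PCR, FAM labelling, HpaI digestion and capillary electrophoresis. Bidirectional fit versus DMSO baseline.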

Assay [14] concerns the target Transcription factor Sp1 (Homo sapiens) (UniProt P08047). Kind of assay: ATG_Sp1_CIS: Attagene CIS-FACTORIAL HepG2 Assay for human Specificity Protein 1 (Sp1) (AID 2282961). The conditions noted are these: HepG2 Sp1 cis-reporter transcription, actives raise or lower the signal. The procedure, abridged:
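HepG2 cells transiently transfected with multiple reporter transcription units driven by cis-regulatory elements; Sp1-responsive reporter mRNA measured 24 h after dosing by RT-PCR and capillary electrophoresis fluorescence, fitted bidirectionally against DMSO baseline.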

The target of assay [15] is Signal transducer and activator of transcription 3 (Homo sapiens) (UniProt P40763). The assay is described as follows: ATG_STAT3_CIS: Attagene CIS-FACTORIAL HepG2 Assay for human Signal Transducer and Activator of Transcription 3 (STAT3) (AID 2282963). Particulars: HepG2, Attagene cis-factorial STAT3 reporter transcription; actives raise or lower the signal. The procedure, abridged:
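Readout is reporter transcript quantified by RT-PCR and capillary electrophoresis, with 6-FAM primer extension and HpaI digestion. Total RNA is taken 24 h after dosing transiently transfected HepG2 carrying cis-regulated reporter units. Bidirectional fit against DMSO.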

The nature of assay [16]: ATG_TA_CIS: Attagene CIS-FACTORIAL HepG2 Assay for human TA Basal Promoter (AID 2282964). Particulars: HepG2 Attagene CIS-factorial TA basal promoter reporter; actives raise or lower the signal. The procedure, abridged:
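Cis-factorial format in HepG2: reporters report endogenous factors, not chimeric Gal4 fusions. After 24 h treatment, reporter transcripts were measured by RT-PCR-capillary electrophoresis fluorescence, analysed bidirectionally versus DMSO.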

Assay [17] can be described thus: ATG_TCF_b_cat_CIS: Attagene CIS-FACTORIAL HepG2 Assay for human T-Cell-Factor with beta-catenin (TCF/b-cat) (AID 2282965). The conditions noted are these: HepG2 TCF/beta-catenin cis-reporter transcription, actives raise or lower the signal. In a few lines: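 Measured: reporter mRNA in HepG2 transiently transfected with cis-promoter reporter units, 24 h after chemical addition. Fitting was bidirectional, DMSO as negative control.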

Assay [18] in a line: ATG_PPRE_CIS: Attagene CIS-FACTORIAL HepG2 Assay for human Peroxisome Proliferator-activated Response Element (PPRE) (AID 2282958). The conditions noted are these: HepG2 PPRE cis-element reporter, Attagene transcription factor profiling; actives raise or lower the signal. In a few lines: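 HepG2 cells transiently transfected with multiplexed cis-element reporter units measure endogenous transcription factor activity. After 24 h compound exposure, reporter mRNA is quantified by RT-PCR, 6-FAM labeling, HpaI digestion and capillary electrophoresis; bidirectional fits are made against DMSO baseline.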

Assay [19] can be described thus: ATG_SREBP_CIS: Attagene CIS-FACTORIAL HepG2 Assay for human Sterol Regulatory Element Binding (SREBP) (AID 2282962). The conditions noted are these: HepG2 Attagene cis-factorial SREBP reporter, mRNA; actives raise or lower the signal. The procedure, abridged:
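In this cis-format assay, HepG2 liver cells express reporters controlled by promoter elements responsive to native transcription factors. Exposure lasts 24 h; reporter mRNA fluorescence from capillary electrophoresis gives the signal, fitted bidirectionally against DMSO.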

The source made the active and inactive calls. The calls were made as follows: active = hit-call score of the fitted dose curve at least 0.9, where 1 is the maximum; inactive = score below 0.9.

Chain of Paired box protein Pax-6 (Homo sapiens) (P26367 whole entry, looked up): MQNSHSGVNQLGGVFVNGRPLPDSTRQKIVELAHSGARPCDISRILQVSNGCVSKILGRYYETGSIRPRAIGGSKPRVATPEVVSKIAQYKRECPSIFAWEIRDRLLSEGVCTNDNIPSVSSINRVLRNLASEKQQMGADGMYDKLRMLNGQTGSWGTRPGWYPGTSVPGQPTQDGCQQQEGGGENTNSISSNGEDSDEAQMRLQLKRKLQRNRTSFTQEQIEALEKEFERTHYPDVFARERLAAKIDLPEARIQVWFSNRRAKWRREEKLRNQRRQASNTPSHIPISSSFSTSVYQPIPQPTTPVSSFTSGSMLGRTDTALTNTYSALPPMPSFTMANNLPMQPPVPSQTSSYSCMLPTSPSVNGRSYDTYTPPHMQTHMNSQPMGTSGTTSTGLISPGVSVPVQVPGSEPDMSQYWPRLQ
Chain of Signal transducer and activator of transcription 3 (Homo sapiens) (P40763 whole entry, looked up): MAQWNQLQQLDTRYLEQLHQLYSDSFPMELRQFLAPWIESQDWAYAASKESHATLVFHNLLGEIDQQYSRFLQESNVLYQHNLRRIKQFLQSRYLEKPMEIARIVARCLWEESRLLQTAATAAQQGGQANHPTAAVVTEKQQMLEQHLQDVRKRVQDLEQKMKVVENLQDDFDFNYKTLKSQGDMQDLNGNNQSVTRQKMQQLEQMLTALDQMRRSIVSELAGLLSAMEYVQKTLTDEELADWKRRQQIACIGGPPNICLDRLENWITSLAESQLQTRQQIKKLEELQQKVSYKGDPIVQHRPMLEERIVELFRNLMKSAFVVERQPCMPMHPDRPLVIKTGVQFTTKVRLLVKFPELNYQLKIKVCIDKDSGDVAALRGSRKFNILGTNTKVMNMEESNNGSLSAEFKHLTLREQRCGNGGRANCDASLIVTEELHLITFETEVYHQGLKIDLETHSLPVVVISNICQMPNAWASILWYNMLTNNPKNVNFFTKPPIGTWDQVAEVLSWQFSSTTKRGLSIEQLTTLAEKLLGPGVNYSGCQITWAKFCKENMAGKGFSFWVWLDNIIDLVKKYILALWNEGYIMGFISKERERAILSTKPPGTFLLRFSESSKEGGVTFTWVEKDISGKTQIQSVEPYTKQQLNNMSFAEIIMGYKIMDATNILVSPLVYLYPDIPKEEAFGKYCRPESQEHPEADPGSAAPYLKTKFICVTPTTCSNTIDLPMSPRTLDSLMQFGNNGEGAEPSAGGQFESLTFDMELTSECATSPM
Chain of Transcription factor Sp1 (Homo sapiens) (P08047 whole entry, looked up): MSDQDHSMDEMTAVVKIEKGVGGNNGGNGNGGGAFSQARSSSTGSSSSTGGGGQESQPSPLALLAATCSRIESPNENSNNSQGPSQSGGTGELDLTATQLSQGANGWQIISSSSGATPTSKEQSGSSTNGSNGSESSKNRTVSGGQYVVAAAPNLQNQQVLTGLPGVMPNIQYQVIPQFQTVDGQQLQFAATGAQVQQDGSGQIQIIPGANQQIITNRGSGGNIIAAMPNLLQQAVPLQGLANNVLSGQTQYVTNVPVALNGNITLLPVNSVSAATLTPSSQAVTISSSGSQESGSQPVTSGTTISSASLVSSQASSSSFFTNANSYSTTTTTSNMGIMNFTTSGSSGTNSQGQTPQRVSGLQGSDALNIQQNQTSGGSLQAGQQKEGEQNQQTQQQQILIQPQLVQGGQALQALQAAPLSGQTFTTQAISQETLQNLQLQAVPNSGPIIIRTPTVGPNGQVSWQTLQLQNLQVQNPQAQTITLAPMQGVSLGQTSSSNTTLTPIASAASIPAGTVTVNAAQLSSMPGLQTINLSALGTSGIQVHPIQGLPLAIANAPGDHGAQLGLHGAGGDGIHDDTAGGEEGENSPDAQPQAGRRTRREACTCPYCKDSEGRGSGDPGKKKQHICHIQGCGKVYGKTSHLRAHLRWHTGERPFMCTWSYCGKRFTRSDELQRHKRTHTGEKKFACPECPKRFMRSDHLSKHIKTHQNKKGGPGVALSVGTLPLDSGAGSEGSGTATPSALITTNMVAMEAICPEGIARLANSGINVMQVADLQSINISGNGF
Chain of Heat shock factor protein 1 (Homo sapiens) (Q00613 whole entry, looked up): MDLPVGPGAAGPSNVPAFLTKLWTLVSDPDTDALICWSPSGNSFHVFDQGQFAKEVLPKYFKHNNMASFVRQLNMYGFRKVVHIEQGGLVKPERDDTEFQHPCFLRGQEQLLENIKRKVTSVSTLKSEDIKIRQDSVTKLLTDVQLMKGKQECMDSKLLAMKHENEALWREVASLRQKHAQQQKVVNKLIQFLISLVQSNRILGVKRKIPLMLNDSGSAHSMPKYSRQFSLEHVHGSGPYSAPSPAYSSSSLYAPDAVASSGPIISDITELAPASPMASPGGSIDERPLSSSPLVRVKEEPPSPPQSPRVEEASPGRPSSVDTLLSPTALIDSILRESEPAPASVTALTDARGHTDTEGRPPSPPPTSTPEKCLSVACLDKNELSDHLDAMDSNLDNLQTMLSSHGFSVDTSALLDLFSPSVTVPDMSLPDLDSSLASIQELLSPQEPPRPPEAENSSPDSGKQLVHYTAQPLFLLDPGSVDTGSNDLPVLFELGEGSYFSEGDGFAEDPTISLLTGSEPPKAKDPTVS

As for `C=C(C)c1cccc(C(C)(C)N=C=O)c1`, the result in [1], in assay [2], in assay [3], in [4], in assay [5] and in [6] was inactive. For the same molecule, the molecule was called inactive in assay [7], in assay [8], in [9], in assay [10], in [12] and in [13]. Also, the call in assay [14], in assay [15], in [16] and in assay [17] was inactive. Besides, the AC50 in [11] was 0.0919 µM (active).

Consider `CCCCC(CC)COC(=O)c1ccccc1` (stereo not drawn), for which the outcome in [1], in [2], in assay [3], in assay [4], in assay [5] and in [6] was inactive. Further, the molecule was classed as inactive in assay [7], in assay [8], in assay [9], in [10], in assay [18] and in [12]. For the same molecule, the molecule was classed as inactive in [14], in assay [19], in [15] and in assay [17]. Moreover, the AC50 in [11] is 27.6 µM (active).

Regarding `c1ccc2c(c1)ccc1ncccc12`, the result in assay [1], in assay [3], in assay [4], in assay [5], in assay [6] and in [7] was inactive. Further, the result in [8], in assay [9], in assay [10], in [18], in assay [12] and in [13] was inactive. The outcome in [14], in assay [19], in assay [15], in assay [16] and in [17] was inactive. In addition, the AC50 is 150 µM (active) in assay [2] and 25.3 µM (active) in [11].

For the molecule `CC(=O)OCC(=O)[C@@]12N=C(C)O[C@@H]1C[C@H]1[C@@H]3CCC4=CC(=O)C=C[C@]4(C)[C@H]3[C@@H](O)C[C@@]12C`, the AC50 was 0.189 µM (active) in assay [1] and 17.6 µM (active) in [11]. For the same molecule, the call in assay [2], in [3], in assay [4], in assay [5], in assay [6] and in [7] was inactive. Moreover, the molecule was called inactive in assay [8], in [9], in assay [10], in [18], in assay [13] and in assay [14]. The call in assay [15], in [16] and in [17] was inactive.

Take `OC1CCCCCCCCCCC1`: the molecule was classed as inactive in assay [1], in assay [2], in [3], in [4], in assay [5] and in assay [6]. Also, the molecule was called inactive in assay [7], in assay [9], in assay [10], in assay [18], in assay [14] and in assay [19]. Also, the molecule was called inactive in [15], in [16] and in assay [17]. For the same molecule, the results for the concentration at half-maximal activity (AC50) in [8] and in assay [11] were 100 µM (active) and 4.47 µM (active), respectively.

`CN(C)CCCN(C)C`: the molecule was classed as inactive in assay [1], in assay [2], in assay [3], in [4], in assay [5] and in assay [6]. Also, the molecule was classed as inactive in assay [7], in assay [8], in assay [9], in assay [10], in assay [18] and in assay [12]. The outcome in assay [13], in assay [14], in assay [19], in [15], in [16] and in [17] was inactive.

Take `O=c1[nH]c(=O)c2[nH]c(=O)[nH]c2[nH]1`: the outcome in [1], in assay [2], in assay [3], in [4], in assay [5] and in assay [6] was inactive. Moreover, the molecule was called inactive in [7], in assay [8], in assay [10], in assay [11], in assay [18] and in assay [12]. In addition, the molecule was called inactive in [13], in [14], in assay [19], in assay [15], in assay [16] and in [17].

What is called AC50 is the concentration at which the activity in the assay is half-maximal.
